Results taken from PubChem BioAssay (NCATS).
Results filed as inconclusive are left out. For some assays here: Results with a measured potency or affinity are listed apart. Activity calls are given as the source filed them. For most assays here, calls come from the whole dose curve; as a rule, active = well fitted curve in the direction sought with a large enough effect; inconclusive = small, poorly fitted or top-dose-only effect, or another doubt; inactive = no such curve, though single readings can be large; an effect the other way counts as inactive or inconclusive.

Assays:
[1] = Ebola virus entry assay, reporter ratio channel; AC50: Channel type: primary unless noted; outcome: Channel type: primary unless noted
[2] = Ebola virus entry assay, blue channel (ratio component)
[3] = qHTS assay for measurement of the activity of small molecule inhibitors on Zika virus induced Caspase-3 activity in human iPSC derived neural progenitor cells (hNPCs) (AID 1224857); conditions: hNPCs ZIKV-induced caspase-3/7, Caspase-Glo luminescence, 6 h; series mostly up to 45.7 µM; note: nearly all actives have a fitted effect of over 65% in size
Procedure, shortened: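 Percent inhibition of virus-induced caspase-3/7 luminescence (Caspase-Glo), scaled between uninfected cells and Zika-infected cells. hNPCs received compound 1 hr before ZIKV at 2 FFU/cell, with 6 hours infection at 37 C.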

[4] = qHTS assay for measurement of the activity of small molecule inhibitors on Zika virus induced Caspase-3 activity in human astrocytoma cells (AID 1224859); conditions: SNB-19 ZIKV-induced caspase-3/7, luminescence, 6 h; series mostly up to 45.7 µM
Procedure, shortened: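 Luminescent caspase-3/7 read-out (30 min reagent, room temperature) in human SNB-19 cells infected 6 h with ZIKV (2 FFU/cell) after 1 h compound pre-incubation; Data were normalised to uninfected and infected wells.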

[5] = qHTS assay to identify small molecule inhibitors of chordoma cells - UCH-1 (AID 1259355); conditions: UCH-1 chordoma viability, CellTiter-Glo, 48 h, combination; series mostly up to 46.1 µM; note: nearly all actives have a fitted effect of over 55% in size
Procedure, shortened: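 Screening used approved and investigational drugs in 15-point titration against 800 seeded cells per well. A fixed combination of auranofin with camptothecin, doxorubicin, rubitecan and topotecan followed compound addition, and growth was scored by CellTiter-Glo after 48hr.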

[6] = P-glycoprotein substrates identified in KB-3-1 adenocarcinoma cell line, qHTS therapeutic library screen (AID 1346986); conditions: KB-3-1 parental cells viability, CellTiter-Glo, 72 h; at 44.5 µM (top of the series) unless noted; note: nearly all actives have a fitted effect of over 60% in size
Procedure, shortened: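 In 1536-well format, 500 cells/well received pinned compound titrations and were incubated 72 h, 5% CO2. Viability was read by CellTiter-Glo; cytotoxic if AC50 < 10 uM and efficacy >50%.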

[7] = Ebola virus entry cell assay, ratio channel
[8] = Ebola virus entry reporter assay, green channel fluorescence
[9] = qHTS assay to identify small molecule inhibitors of chordoma cells - UCH-2 (AID 1259356); conditions: UCH-2 chordoma viability, CellTiter-Glo ATP luminescence, 48 h; series mostly up to 46.1 µM

Measured: AC50

C[C@]12CC[C@H]3[C@@H](CCC4=CC(=O)CC[C@@H]43)[C@@H]1CC[C@@H]2OC(=O)CCc1ccco1
inactive: [1] | [2] | [3] | [4]

COC(=O)[C@@H](N)CCCN/C(N)=N/[N+](=O)[O-]
inactive: [1] | [2] | [3] | [4] | [5]

COc1ccc2c3c1O[C@H]1[C@H](O)CC[C@H]4[C@@H](C2)N(C)CC[C@@]341
inactive: [1] | [2] | [3] | [4]

C=CCC1(C(C)CC)C(=O)NC(=O)NC1=O (stereo unspecified)
inactive: [1] | [2] | [3] | [4]

C[C@@H](N)[C@@H](O)c1ccccc1
inactive: [1] | [2] | [3] | [4] | [5]

CCCOC(=O)c1cncn1C(C)c1ccccc1 (stereo unspecified)
inactive: [1] | [2] | [3] | [4]

O=c1c(C2CC(c3ccc(-c4ccc(Br)cc4)cc3)Cc3ccccc32)c(O)sc2ccccc12 (stereo unspecified)
inactive: [1] | [2] | [3] | [4]

CCC(C)(C)c1ccc(O)cc1
inactive: [1] | [2] | [3] | [4] | [5]

CC(C)=CC1C(C(=O)OCN2C(=O)C3=C(CCCC3)C2=O)C1(C)C (stereo unspecified)
inactive: [1] | [2] | [3] | [4] | [5]

O=[N+]([O-])O[C@H]1CO[C@H]2[C@@H]1OC[C@H]2O[N+](=O)[O-]
inactive: [1] | [2] | [3] | [4] | [5]

CC[N+]1(CC)CCC(OC(=O)C(O)(c2ccccc2)c2ccccc2)C1 (stereo unspecified)
inactive: [1] | [2] | [3] | [4]

CCCN(CCC)C(=O)Cc1c(-c2ccc(Cl)cc2)nc2ccc(Cl)cn12
inactive: [1] | [2] | [3] | [4]

Oc1ccc(Cl)cc1
inactive: [1] | [2] | [3] | [4] | [5]

CCc1cc2c(s1)-n1c(C)nnc1CN=C2c1ccccc1Cl
inactive: [1] | [2] | [3] | [4]

O=C1c2ccccc2C(=O)C1C(=O)C(c1ccccc1)c1ccccc1
inactive: [1] | [2] | [3] | [4] | [5]

NC(=O)CS(=O)C(c1ccccc1)c1ccccc1 (stereo unspecified)
inactive: [1] | [2] | [3] | [4] | [5]

C[C@]12Cc3cn[nH]c3C[C@@H]1CC[C@@H]1[C@@H]2CC[C@@]2(C)[C@H]1CC[C@]2(C)O
inactive: [1] | [2] | [3] | [4]

CCN(CCO)CCn1c(Cc2ccccc2)nc2c1c(=O)n(C)c(=O)n2C
inactive: [1] | [2] | [3] | [4]

CN(C)CCc1c[nH]c2cccc(OP(=O)(O)O)c12
inactive: [1] | [2] | [3] | [4]

Nc1nc(N)nc(NC2CC2)n1
inactive: [1] | [2] | [3] | [4] | [5]

O=c1[nH]c2ccccc2n1C1CCNCC1
inactive: [1] | [2] | [3] | [4]

CC(C)(N)Cc1ccccc1Cl
inactive: [1] | [2] | [3] | [4]

O=C1OC(CCN2CCCCC2)OC1(c1ccccc1)c1ccccc1 (stereo unspecified)
inactive: [1] | [2] | [3] | [4]

CC(C(=O)c1ccccc1)N(C)C (stereo unspecified)
inactive: [1] | [2] | [3] | [4]

CC(=O)OCC1=C(C(=O)O)N2C(=O)[C@@H](N)[C@H]2SC1
inactive: [6]

C=CCN1C[C@H](C)N([C@H](c2ccc(C(=O)N(CC)CC)cc2)c2cccc(OC)c2)C[C@H]1C
inactive: [6] inactive [at 9.29 µM]

O=C(N/N=C/c1ccc([N+](=O)[O-])o1)c1cc([N+](=O)[O-])cc([N+](=O)[O-])c1O
inactive: [1] | [2] | [4] | [5]

C[C@H]1[C@@H]2Cc3ccc(O)cc3[C@@]1(C)CCN2C
inactive: [1] | [4]

O=C1OC(c2ccc(O)c(S(=O)(=O)O)c2)(c2ccc(O)c(S(=O)(=O)O)c2)c2c(Br)c(Br)c(Br)c(Br)c21
inactive: [1] | [2] | [4] | [5]

CN1CCN(CCC=C2c3ccccc3Sc3ccc(S(=O)(=O)N(C)C)cc32)CC1
active: [7] 4.47 µM
inactive: [1] inactive [Channel type: confirmation]

CN1[C@@H]2CCC[C@@H]1CC(NC(=O)c1nn(C)c3ccccc13)C2 (stereo partly specified)
inactive: [8] | [7]

CCN(CC)CCc1c[nH]c2ccccc12
inactive: [1] | [3] | [4]

CN1CC[C@]23c4c5ccc(O)c4O[C@H]2[C@@H](O)C=C[C@H]3[C@H]1C5
active: [1] 35.5 µM
inactive: [4]

COP(=S)(OC)Oc1ccc(SC)c(C)c1
inactive: [1] | [2] | [4] | [5] | [9]
